Screening results (PubChem)
Most compounds without a hit are left out; they make up all but 28% or so of the library.
CYP2C19 activ – increases human CYP2C19 enzyme activity | recombinant CYP2C19, luciferin-H EGE luminescence; stronger effect = higher value; 0 = fully inhibited enzyme, 1 = untreated enzyme | activation factor at 5 µM | 96,000 tested, under 10 active;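 active = activation factor of at least 2 at 5 µM in the primary screen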
CYP2C9 act – CYP2C9 (human) activation. activation factor at 5 µM. recombinant CYP2C9, luciferin-H conversion, luminescence; stronger effect = higher value; factor 1 = untreated enzyme, 0 = blocked. 96,000 compounds, 1.4% hits. P11712;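 active = activation factor of 2 or more for CYP2C9 at a 5 µM dose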
Target sequence (P11712 whole entry, looked up): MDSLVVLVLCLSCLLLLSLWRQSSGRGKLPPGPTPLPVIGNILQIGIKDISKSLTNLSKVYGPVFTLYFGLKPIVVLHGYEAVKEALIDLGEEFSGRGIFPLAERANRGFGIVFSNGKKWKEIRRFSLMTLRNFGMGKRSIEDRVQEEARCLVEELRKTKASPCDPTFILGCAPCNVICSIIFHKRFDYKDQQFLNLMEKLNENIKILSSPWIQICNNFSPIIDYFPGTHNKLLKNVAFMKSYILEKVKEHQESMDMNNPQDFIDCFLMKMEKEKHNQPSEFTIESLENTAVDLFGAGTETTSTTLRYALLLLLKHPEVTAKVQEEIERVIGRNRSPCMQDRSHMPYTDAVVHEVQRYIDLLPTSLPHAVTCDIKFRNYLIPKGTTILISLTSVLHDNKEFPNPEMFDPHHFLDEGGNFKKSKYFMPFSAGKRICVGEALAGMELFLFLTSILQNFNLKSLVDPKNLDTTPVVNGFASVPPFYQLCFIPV
CYP2C19 inhib – human CYP2C19 inhibition | P33261 | CYP2C19 Supersomes, luciferin-H EGE luminescence, 30 min | inhibition, % at 5 µM | 96,000 compounds, 21% hits;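 active = CYP2C19 inhibition above a set limit at 5 µM in the primary screen, cut at about 50% in these data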
Pyk2 oligo antag – blocks oligomerization of human Pyk2 in cells; Q293 cells, Pyk2 FERM NanoBiT luminescence; stronger effect = lower value; 99,000 compounds, 0.83% hits; Q14289; z-score (the deposit names both 25 µM and 10 µM); AID 1347419;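 active = Z-score of -3 or lower, scaled per plate to the spread of control and sample wells; inactive = z-score above -3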;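 note: negative z-score means lost luminescence so less FERM oligomerization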
CYP2C9 inhib – inhibitors of human CYP2C9; P11712; CYP2C9 Supersomes, luciferin-H conversion, luminescence; inhibition, % at 5 µM; 96,000 compounds, 20% hits; AID 777;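 active = blocking of liver enzyme CYP2C9 beyond about 50% at 5 µM, limit read from the data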
Numbers stand for hits; - = inactive; . = no result shown.

SMILES	CYP2C19 activ	CYP2C9 act	CYP2C19 inhib	Pyk2 oligo antag	CYP2C9 inhib
C=C(C)Cn1c(N(CCO)Cc2ccccc2)nc2c1c(=O)[nH]c(=O)n2C	-	-	-	.	-
COC(CNC(=O)c1cccc2c1C(=O)N(Cc1cccnc1)C2)OC	-	-	50.1	-	-
Cc1csc(=N)n1CC(=O)N1CCc2ccccc21	-	-	-	-	-
Cc1[nH]c(=O)[nH]c(=O)c1S(=O)(=O)N1CCCC(C(=O)NCc2ccco2)C1 (stereo not drawn)	-	-	74.2	-	96.8
Cc1nnc(SCCc2ccccc2)[nH]c1=O	-	-	-	-	56
O=C(Nc1nc2c(s1)CCCC2)Oc1ccccc1	-	-	-	-	-
O=C(c1ccc2ccccc2c1)N1CCN(c2ccccc2)CC1	-	-	62.5	-	-
COc1ccccc1NC(=O)c1nnn(Cc2ccccc2)c1NC(=O)C(F)(F)F	-	-	-	-	71
CC(C)(C)NC(=O)C1CC(=O)OC12CCCCC2 (stereo not drawn)	-	-	-	-	-
COc1ccc(C(C)=O)cc1CSc1nc2cc(Cl)ccc2o1	-	-	-	-	-
N/C(Cc1cccc2ccccc12)=N\OC(=O)c1cccs1	.	.	.	-	.
Cc1cccc(Cn2c(C(=O)OC(C)C)cc3c2ccn3C)c1	-	-	-	-	-
CCCCOc1ccc(OCCCC)c2c1NC1(N2)C(=O)N(C(C)=O)c2ccccc21	-	-	53	-	-
O=C(CSc1ccc(-c2ccco2)nn1)NCc1ccccc1Cl	.	.	.	-	.
COc1ccccc1NC(C)=O	-	-	-	-	-
COc1cccc(-n2c(Cc3cc(=O)[nH]c(=O)[nH]3)nnc2SCC(=O)N2CCCCCC2)c1	-	-	-	.	-
COc1ccc(CCNC(=O)c2ccncc2)cc1OC	-	-	63.5	-	-
CC(=O)Nc1ccc(NC(=O)c2ccccc2CC[N+](=O)[O-])cc1	-	-	-	-	-
Fc1ccc(-c2ccnc(=S)[nH]2)cc1	-	-	-	-	-
CC(C)C1NC(=S)N(Cc2ccccc2)C1=O (stereo not drawn)	-	-	58	-	-
CCn1c(SCC(=O)c2cc(OC)ccc2OC)nc2c1c(=O)n(C)c(=O)n2C	-	-	-	.	-
Cc1cc(C(=O)Nc2ccccc2)oc1C	-	-	-	-	-
N#CCSC1=Nc2ccccc2C2=NC(CCC(=O)N3CCN(c4ccccc4)CC3)C(=O)N12 (stereo not drawn)	-	-	-	-	73
CCC(=O)c1ccccc1OCCN1C(=O)NC(C)(C)C1=O	-	-	75	-	67
O=C(CCC1N=C2c3ccccc3N=C(SCc3ccc(Cl)cc3)N2C1=O)NCc1ccco1 (stereo not drawn)	-	-	-	-	77
SMILES	CYP2C19 activ	CYP2C9 act	CYP2C19 inhib	Pyk2 oligo antag	CYP2C9 inhib
COc1ccc2nc(NC(=O)CSc3ccccc3)sc2c1	-	-	-	-	63
CC(=O)Nc1cccc(C(=O)Nc2ccccc2C(=O)O)c1	-	-	-	-	-
CCCOc1ccc(N2C(=O)CC(N3CCC(c4nncn4CC)CC3)C2=O)cc1 (stereo not drawn)	-	-	-	-	64
S=C1NCCc2ccc(Cl)cc2C1c1ccccc1 (stereo not drawn)	.	.	.	-	.
O=C(Nc1ccccc1)/C(=C\c1ccncc1)NC(=O)c1ccccc1	-	-	100.3	-	95.6
O=C1NN(c2ccccc2)C(=O)/C1=C\c1cccc(OC(=O)c2cccs2)c1	-	-	52	-	96
Cc1nc(SCC(=O)Nn2c(-c3ccccc3)nc3ccccc3c2=O)n[nH]1	-	-	-	-	-
Cc1cccc(Nc2nc(N)nc(CN3CCN(Cc4ccc5c(c4)OCO5)CC3)n2)c1	-	-	-	-	-
CCn1nc(C)c(/C=N\NC(=O)c2cccc(OC)c2)c1C	.	.	.	-	.
Cc1nn(Cc2ccccc2)c(C)c1C(=O)OCC(=O)c1cc(C)n(C2CC2)c1C	-	-	-	-	-
CCOC(=O)c1ccc(NS(=O)(=O)CC)cc1	-	-	67	-	80
Cc1ccc(N=Cc2nc(-c3ccco3)oc2O)cc1	-	-	-	-	56
NC(=O)Cc1c[nH]c2cccc(O)c12	-	-	-	-	-
Cc1ccc(C(=O)NCCSc2ccc(Cl)cc2)cc1S(=O)(=O)Nc1ccccc1	-	-	-	-	52.2
CCCCOC(=O)c1ccc(NS(=O)(=O)c2cc(-c3nnnn3CC)ccc2OC)cc1	-	-	-	-	71
COc1ccccc1NC(=O)c1nnn(Cc2ccccc2)c1NC(C)=O	-	-	-	-	-
